Experimental data from the antibiotic and cytotoxicity screens of Wong et al. (2023).
Out of some 39,000 compounds screened, about 1,500 (3.8%) were called active. Many of the other results were omitted from the sample, so actives are more common in it than they were.

Tested on: HSkMC (human skeletal muscle cells)
Assay: cytotoxicity call (relative viability < 0.9)
Conditions: 10 µM

Row | Structure (SMILES) | cytotoxicity call
1 | C[C@H](CO)N1C[C@H](C)[C@@H](CN(C)Cc2ccc(-c3ccccc3)cc2)Oc2ccc(NC(=O)Nc3ccc(F)cc3)cc2CC1=O | inactive
2 | C[C@H]1CN([C@@H](C)CO)C(=O)c2cc(NC(=O)Nc3ccc(F)cc3)ccc2O[C@H]1CN(C)C(=O)Nc1ccc(C(F)(F)F)cc1 | inactive
3 | CC(C)NC(=O)Nc1ccc2c(c1)C(=O)N([C@@H](C)CO)C[C@H](C)[C@@H](CN(C)Cc1ccc(Cl)c(Cl)c1)OCCCC[C@@H](C)O2 | inactive
4 | O=C(C[C@@H]1CC[C@@H]2[C@H](COC[C@@H](O)CN2C(=O)Nc2ccc(F)cc2)O1)NCCCN1CCOCC1 | inactive
5 | C[C@H](CO)N1C[C@H](C)[C@H](CN(C)C(=O)Nc2ccc(F)cc2)Oc2ccc(NC(=O)Cn3cnnn3)cc2C1=O | inactive
6 | COc1ccc(CN(C)C[C@H]2Oc3ccc(NC(=O)CCN4CCOCC4)cc3C(=O)N([C@H](C)CO)C[C@H]2C)cc1 | inactive
7 | COc1ccc([Si](C)(C)[C@@H]2[C@@H](CCn3cc(CCO)nn3)O[C@]3(C(=O)N(Cc4ccc(N5C(=O)c6cccc7cccc5c67)cc4)c4ccccc43)[C@H]2C)cc1 | active
8 | CCCN(C)C[C@@H]1OCCCC[C@H](C)Oc2ccc(NC(=O)Nc3ccc(C(F)(F)F)cc3)cc2C(=O)N([C@@H](C)CO)C[C@@H]1C | active
9 | COCC(=O)N(C)C[C@H]1Oc2cc(C#CCN(C)C)ccc2S(=O)(=O)N([C@H](C)CO)C[C@H]1C | inactive
10 | C[C@@H]1CN([C@H](C)CO)S(=O)(=O)c2ccc(-c3ccc(C(=O)N(C)C)cc3)cc2O[C@H]1CN(C)C(=O)C1CC1 | inactive
11 | COc1c(C)cccc1C(=O)N1CC[C@H](c2nn(CCN)c3ncccc23)C1 | inactive
12 | Cc1noc(C)c1S(=O)(=O)Nc1ccc2c(c1)C(=O)N([C@H](C)CO)C[C@H](C)[C@H](CN(C)Cc1ccc(Cl)c(Cl)c1)OCCCC[C@@H](C)O2 | inactive
13 | OS(=O)(=O)c1ccc(cc1)/C/1=C\2/N/C(=C(\C3=N/C(=C(/c4ccc(cc4)S(=O)(=O)O)c4ccc([nH]4)/C(=C\4/C=CC1=N4)c1ccc(cc1)S(=O)(=O)O)C=C3)c1ccc(cc1)S(=O)(=O)O)C=C2 | inactive
14 | C[C@@H]1CCCCO[C@H](CN(C)Cc2ccc(C(F)(F)F)cc2)[C@H](C)CN([C@@H](C)CO)C(=O)c2cc(NS(=O)(=O)c3ccccc3)ccc2O1 | inactive
15 | C[C@H]1CN([C@@H](C)CO)C(=O)c2cccc(NC(=O)c3ccncc3)c2O[C@H]1CN(C)Cc1ccc(Oc2ccccc2)cc1 | inactive
16 | C[C@@H](O)C#Cc1ccc2c(c1)O[C@H](CN(C)C(=O)C1CCCCC1)[C@@H](C)CN([C@@H](C)CO)S2(=O)=O | inactive
17 | COC1C=COC2(C)Oc3c(C)c(O)c4c(O)c(c(C=NN5CCN(C)CC5)c(O)c4c3C2=O)NC(=O)C(C)=CC=CC(C)C(O)C(C)C(O)C(C)C(OC(C)=O)C1C (stereo not given) | inactive
18 | CCn1nnc2c(=S)nc[nH]c21 | inactive
19 | C[C@H]1CN([C@@H](C)CO)C(=O)c2cc(NC(=O)Cc3ccccc3)ccc2O[C@@H]1CN(C)S(=O)(=O)c1ccccc1 | inactive
20 | C[C@H]1CN([C@@H](C)CO)C(=O)c2cc(NC(=O)Cc3cn(C)c4ccccc34)ccc2O[C@@H]1CN(C)Cc1ccc(C(=O)Nc2ccccc2N)cc1 | active
21 | C[C@@H]1CCCCO[C@@H](CN(C)C(=O)C2CCCCC2)[C@H](C)CN([C@@H](C)CO)C(=O)c2cc(NC(=O)Nc3ccccc3)ccc2O1 | inactive
22 | C[C@@H]1CN([C@@H](C)CO)C(=O)c2cccc(NC(=O)Nc3ccc4c(c3)OCO4)c2O[C@@H]1CN(C)Cc1ccc(Oc2ccccc2)cc1 | inactive
23 | C[C@@H]1CCCCO[C@@H](CN(C)S(=O)(=O)c2cn(C)cn2)[C@@H](C)CN([C@@H](C)CO)C(=O)c2cc(NS(=O)(=O)c3cccs3)ccc2O1 | inactive

Row | Structure (SMILES) | cytotoxicity call
24 | C[C@H](CO)N1C[C@H](C)[C@H](CN(C)C(=O)Nc2cccc3ccccc23)Oc2ccc(NS(=O)(=O)c3ccc(F)cc3)cc2C1=O | inactive
25 | Cc1noc(C)c1NC(=O)Nc1cccc2c1O[C@@H](CN(C)S(=O)(=O)c1ccccc1)[C@@H](C)CN([C@H](C)CO)C2=O | inactive
26 | COc1ccc([Si](C)(C)[C@H]2[C@H](CC(=O)N3Cc4ccccc4C[C@H]3CO)O[C@@]3(C(=O)N(Cc4cccc(I)c4)c4ccccc43)[C@@H]2C)cc1 | inactive
27 | C[C@@H]1CCCCO[C@H](CN(C)Cc2ccccc2)[C@@H](C)CN([C@@H](C)CO)C(=O)c2cc(NC(=O)Nc3ccc(C(F)(F)F)cc3)ccc2O1 | active
28 | COc1cc2c(cc1OC)-c1c(oc3c4c(ccc3c1=O)OC(C)(C)C=C4)CO2 | inactive
29 | C[C@H](CO)N1C[C@H](C)[C@@H](CN(C)S(=O)(=O)c2ccc(Cl)cc2)Oc2ccc(N(C)C)cc2C1=O | inactive
30 | O=C(O)CCSC[C@@H]1O[C@H]2O[C@@H]3[C@@H](O)[C@H](O)[C@H](O[C@@H]4[C@@H](O)[C@H](O)[C@H](O[C@@H]5[C@@H](O)[C@H](O)[C@H](O[C@@H]6[C@@H](O)[C@H](O)[C@H](O[C@@H]7[C@@H](O)[C@H](O)[C@H](O[C@@H]8[C@@H](O)[C@H](O)[C@H](O[C@@H]9[C@@H](O)[C@H](O)[C@H](O[C@@H]1[C@@H](O)[C@@H]2O)O[C@H]9CSCCC(=O)O)O[C@H]8CSCCC(=O)O)O[C@H]7CSCCC(=O)O)O[C@H]6CSCCC(=O)O)O[C@H]5CSCCC(=O)O)O[C@H]4CSCCC(=O)O)O[C@H]3CSCCC(=O)O | inactive
31 | C[C@@H]1CCCCO[C@H](CN(C)C(=O)NC2CCCCC2)[C@H](C)CN([C@H](C)CO)C(=O)c2cc(NC(=O)Nc3ccc(F)cc3)ccc2O1 | inactive
32 | C[C@@H]1CN([C@H](C)CO)C(=O)c2cc(Br)cnc2O[C@@H]1CN(C)S(=O)(=O)c1ccccc1 | inactive
33 | C[C@H](CO)N1C[C@H](C)[C@H](CN(C)C(=O)Nc2ccccc2)Oc2c(NC(=O)C3CCOCC3)cccc2C1=O | inactive
34 | O=C(C[C@@H]1C[C@@H]2c3cc(NC(=O)c4ccc5c(c4)OCO5)ccc3O[C@@H]2[C@H](CO)O1)NCc1ccc(Oc2ccccc2)cc1 | active
35 | O=C(Nc1ccc(F)cc1)N[C@@H]1C[C@@H]2O[C@H](CO)CC[C@@H]2O[C@@H]1CCc1ccc(-c2ccccc2)cc1 | inactive
36 | COc1ccc(NC(=O)N(C)C[C@H]2Oc3ccc(NS(=O)(=O)c4c(C)noc4C)cc3C(=O)N([C@H](C)CO)C[C@H]2C)cc1 | inactive
37 | COc1ccc(S(=O)(=O)N(C)C[C@@H]2Oc3c(NC(=O)Nc4cccc5ccccc45)cccc3C(=O)N([C@@H](C)CO)C[C@H]2C)c(OC)c1 | active
38 | COc1ccc(NC(=O)N(C)C[C@H]2OCCCC[C@@H](C)Oc3ccc(NC(=O)c4ccccc4)cc3C(=O)N([C@H](C)CO)C[C@@H]2C)cc1 | inactive
39 | C[C@H](CO)N1C[C@H](C)[C@H](CN(C)C(=O)c2ccc3c(c2)OCO3)Oc2ncc(C#CCN(C)C)cc2C1=O | inactive
40 | C[C@H](CO)N1C[C@H](C)[C@H](CN(C)C(=O)Nc2ccc(C(F)(F)F)cc2)OCCCC[C@H](C)Oc2ccc(NS(=O)(=O)c3cn(C)cn3)cc2C1=O | inactive
41 | C[C@@H]1CN([C@H](C)CO)C(=O)c2cc(NC(=O)Nc3ccc(C(F)(F)F)cc3)ccc2O[C@@H]1CN(C)Cc1ccc(-c2ccccc2)cc1 | active
42 | C[C@H](CO)N1C[C@H](C)[C@H](CN(C)C(=O)C2CCCCC2)Oc2cc(C#Cc3ccncc3)ccc2S1(=O)=O | inactive
43 | C[C@@H]1CCCCO[C@@H](CN(C)C(=O)Nc2cccc3ccccc23)[C@H](C)CN([C@@H](C)CO)C(=O)c2cc(NC(=O)Nc3cccc4ccccc34)ccc2O1 | active
44 | C[C@H](CO)N1C[C@H](C)[C@H](CN(C)C(=O)Nc2ccc3c(c2)OCO3)Oc2c(NC(=O)Nc3ccc(C(F)(F)F)cc3)cccc2C1=O | inactive
45 | C[C@H](NC(=O)C[C@H]1CC[C@H](NC(=O)CN2CCOCC2)[C@@H](CO)O1)c1ccccc1 | inactive
